# Screens from PubChem.
# Shown is part of a subset that was picked to be rich in hits.
# Pf Dd2 growth – blocks in vitro growth of P. falciparum Dd2. P. falciparum Dd2 growth, SYBR Green, 72 h. Potency, µM (top dose mostly 28.9 µM), usual class: inhibitors. hit rate 4.3% among 120,000; active = well fitted inhibition curve with a large enough effect; note: nearly all actives have a fitted effect of over 65% in size
#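 Readout: SYBR Green fluorescence, 485 nm excitation, 535 nm emission, after ~16 h lysis at 37C. Before that, Dd2-infected red cells (2.5% hematocrit) grew 72 h with compound, 29 uM top final concentration.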
# Numbers stand for hits; 0 = inactive; [ ] = another dose, or the depositor's remark.
SMILES,Pf Dd2 growth
COc1ccc(-c2cnc3n[nH]c(-c4ccc(OC)c(F)c4)c3n2)cn1,0
CCN(CC)Cc1ccc2c(c1)CN(C(=O)COc1ccc(C)cc1)CCO2,2.8µM
O=C(c1ccccc1)N1CCN(CCc2ccccn2)CC1,0
COc1cc2nc(Nc3cccc(C)c3)nc(N)c2cc1OC,2.51µM
Cc1nn2c(c1-c1ccccc1[S+](C)(=O)[O-])N(Cc1ccccc1F)CCC2,0
Cc1ccc(CN2C[C@H]3CN(C(=O)C4CCOCC4)CCN3C2=O)cc1,0
COc1ccccc1CCC(=O)N1CCC(Cc2nncn2C)CC1,0
O=C(NCc1nnc2cc(-c3nc(C4CC4)no3)ccn12)C1CC1,0
Cc1ccc(C)c(OCCn2cc(C(=O)c3ccco3)c3ccccc32)c1,1µM
CCCCOc1ccc(-c2nn(-c3ccccc3)cc2C2NC(=O)NC(C)=C2C(=O)OC)cc1 (centres undefined),0
CC(=O)N[C@H]1C[C@@H](Cc2cc(CN(C)c3ccccc3)on2)C1(C)C,0
COc1ccccc1NC(=O)c1cc2c(C)nn(-c3ccccc3)c2s1,0
CC1(C)CN(C(=O)c2ccc(Oc3ccccc3)o2)CC1(C)O (centres undefined),0
CCCCn1cc(S(=O)(=O)c2ccc(C)cc2)c(=O)c2cc(F)c(N3CCCCC3)cc21,0
COc1ccc(C(=O)N2CCC3(CC2)NC(=O)N(Cc2ccccc2Cl)C3=O)cc1,0
COCC(=O)N[C@H](C)c1onc(-c2cccnc2)c1C(=O)O,0
COCCN1CC(CO)C2(CCN(C(=O)Cc3c(C)noc3C)CC2)C1 (centres undefined),0
Cc1noc(C)c1-c1cnc2[nH]cc(CC(=O)NCc3cccnc3)c2c1,0
COc1ccc(C(=O)NC[C@H]2O[C@H](Cc3cc(COc4ccccc4)on3)CC[C@@H]2O)cc1,0
CC(C)c1noc([C@@H]2C[C@H]3C(=O)NCCCCCCN(C(=O)c4ccco4)[C@H]3C2)n1,0
CC(=O)NC1(C)CCN(Cc2cccc(-c3ccc(N4CCOCC4)cc3)c2)C1 (centres undefined),0
COCC(=O)N1CC[C@@H](CC(=O)O)[C@@H](CCN2CCN(c3ccccc3OC)CC2)C1,0
CCN1C(=O)C2(CCN(S(=O)(=O)c3ccc(C)c(C)c3)CC2)c2ccccc21,0
CNC(C)c1ccncc1 (centres undefined),0
O=C1c2c(nc(CNCc3cccc(Cl)c3)n2Cc2ccccc2)NCCN1Cc1ccccc1F,0
SMILES,Pf Dd2 growth
COCCCNc1ncnc2sc3c(c12)CCN(Cc1cccnc1)C3,5.01µM
O=C(Nc1ccc(F)c(Cl)c1)c1cc2n(n1)CC(c1ccc3c(c1)OCO3)OC2 (centres undefined),0
CN1CC(=O)N(C2CCCNC2)Cc2c1ncnc2N1CCC(N2CCOCC2)CC1 (centres undefined),0
CCOC(=O)c1ccccc1NC(=O)CN1C(=O)NC2(CCOCC2)C1=O,0
CCCN(CCC)CCCNC(=O)C1CCCN(S(=O)(=O)c2cccc3nsnc23)C1 (centres undefined),0
COCc1cc(=O)n(CC(=O)NCc2ccc(F)cc2)c(N2CCOCC2)n1,0
CC(=O)Nc1cccc(-c2nc(-c3c(C)noc3C)cc3cc(CO)oc23)c1,0
CC(=O)N1CCc2c(sc3c2c(=O)n(-c2ccccc2)c(=O)n3Cc2cccc(C(F)(F)F)c2)C1,10µM
Nc1ccsc1C(=O)N1CCC2(CCC(=O)N(CC3CCCO3)C2)CC1 (centres undefined),0
Cc1nc(CCCNC(=O)c2cc(S(N)(=O)=O)ccc2F)sc1C,0
O=C(NC[C@H]1OC[C@@H](NC2CCC(F)(F)CC2)[C@@H]1O)c1ccccc1,0
COc1ccc(S(=O)(=O)N2CCC(C(=O)Nc3ccc(Oc4ccccc4)cc3)CC2)cc1,0
Cc1nc(CC2CCN(Cc3cc4n(n3)CCNC4)CC2)no1,0
O=C(c1ccc(N2CCC(CO)C2)nc1)N1CCC(Oc2cccnc2)CC1 (centres undefined),0
CC1=C[C@@H](CNCCN2CCOCC2)[C@H](C(C)C)C[C@H]1Cc1nnc(-c2ccccc2)o1,3.98µM
CCOc1ccccc1C1NC(=O)N(CC(=O)NCc2ccc(F)cc2)C2=C1C(=O)OC2 (centres undefined),0
Cc1ccccc1Nc1c(-c2ccsc2)nc2c(C)cccn12,0
Cc1cc(C)c(S(=O)(=O)NCCn2c(C)cnc2C2CC2)c(C)c1,11.2µM
C=CCCC(CN1CCCOCC1)Oc1ccc(-c2ccccc2)nn1 (centres undefined),14µM
CN(Cc1cccnc1)c1nc2c(c(=O)[nH]1)CCN(Cc1ccc(Cl)cc1)CC2,0[5.79 µM]
CCN(CCNC(=O)c1cc2c(s1)CN(C1CC1)C2)c1cccc(C)c1,0
Cc1ccc2c(CNCc3cccc(Cl)c3)c(C(=O)O)n(Cc3ccc(F)cc3Cl)c2c1,0
COc1ccccc1-c1ccc2ncc(Nc3cccc(O)c3)n2n1,13µM
CCOC(=O)c1cc(-c2ccc(OC)cc2)n(CCC(=O)NCc2ccc(OC)cc2)c1C,4µM
CCc1ccccc1NC(=O)CSc1nc(-c2cccc(Cl)c2)nc2c1Cc1c(CO)cnc(C)c1O2,0
SMILES,Pf Dd2 growth
NS(=O)(=O)c1ccc(CNc2nccc(-c3cccnc3)n2)cc1,0
COc1ccc(C(CC(=O)N2CCC(C(N)=O)CC2)c2ccccc2)cc1 (centres undefined),0
CCC(C)c1ccc(OCC(=O)Nc2ccc(-c3nc4ncccc4o3)cc2)cc1 (centres undefined),10µM
N#Cc1cccnc1N1CCC(NC(=O)c2ccc3cccc(F)c3n2)CC1,0
Cc1nc(C)c(C(=O)N2CCC(N3C(=O)C4(CCCC4)C3c3scnc3C)CC2)s1 (centres undefined),0
O=[S+]([O-])(c1cccs1)N1CCCN(c2nc3ncccc3o2)CC1,0
CCN(CC)C[C@H]1O[C@H](Cc2cc(-c3ccc(F)cc3)on2)CC[C@@H]1O,7.1µM
c1cc(-c2cc(-c3ccncc3)c3cncn3c2)cc(N2CCOCC2)c1,0
CCc1ccc(NC(=O)N2CCc3c(c4ccccc4n3C)C2)cc1,0
CNc1cc(C2CC(NS(=O)(=O)c3ccc(Cl)s3)C2)nc(N)n1 (centres undefined),7.9µM
CC(=O)N1CCC(N2CC(Oc3cccc(C(=O)N4CCOCC4)c3)C2)CC1,0
CCOC(=O)C1(Cc2ccccc2)CCCN(C(=O)c2ccccc2SC)C1 (centres undefined),0
C[C@]1(CO)[C@H]2Cc3sc(NC(=O)c4ccco4)nc3[C@@H](CC(=O)NCc3cccnc3)[C@]2(C)CC[C@H]1O,7.08µM
O=C1[C@H]2CN(Cc3ccc(F)cc3Cl)C[C@H]2C(=O)N1Cc1ccc2c(c1)OCO2,0
N#Cc1cccc(-c2cn3c(n2)N(C(=O)c2cccc(F)c2)CCC3)c1,0
CC(C)c1ccc(CC(=O)N2CCCc3ncc(C(=O)N(C)c4ccccc4)cc32)cc1,0
O=C(C[C@H]1NC(=O)c2ccccc2NC1=O)Nc1nc(-c2ccccn2)cs1,0
COc1ccc(S(=O)(=O)c2cn(C)c3cc(N4CCCCCC4)c(F)cc3c2=O)cc1,8.9µM
COC1CCOC2(CCN(S(=O)(=O)c3ccccc3C)CC2)C1 (centres undefined),0
